# Active and inactive are the calls of the source. Unless noted, no stated cut-off is given here; in the data, active means inhibition above about 80%; inactive means the rest.
# Columns and labels:
# [1] = growth inhibition, single agent or in combination, cell-based, chromothripsis tumors, cisplatin or BGB combos (AID 1671449); conditions: LFS_MB_P medulloblastoma cells;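 further: cells exposed for 96 hours; 0% = vehicle DMSO and 100% = killing by high DMSO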
# [2] = growth inhibition, single agent and combos, cell-based, chromothripsis tumors, cisplatin or BGB combos (AID 1671450); conditions: HDN33 neuroblastoma cells, stronger effect = higher value;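 further: cells exposed to compound for four days; 0% = vehicle DMSO and 100% = cell killing by high DMSO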
# [3] = growth inhibition, single agents and combos, ICB984, cell-based, cisplatin or BGB combos, synergistic combos for chromothripsis tumors (AID 1671451; call rule not given here;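 further: cells exposed for 96 hours before readout; 0% = vehicle DMSO and 100% = killing by high DMSO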); conditions: ICB984 medulloblastoma cells, drug combinations, stronger effect = higher value
# [4] = growth inhibition, single agents and combos, LFS_MB_1R, cell-based, cisplatin or BGB combos, synergistic combos for chromothripsis tumors (AID 1671452); conditions: LFS_MB_1R medulloblastoma cells, stronger effect = higher value;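 further: cells exposed for 96 hours before readout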
# [5] = growth inhibition, single agents and combos, HTB85, cell-based, BGB or cisplatin IC20 combos, synergistic combos for chromothripsis tumors (AID 1671453); conditions: HTB85 osteosarcoma cells, drug combinations, stronger effect = higher value;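 further: cells exposed for 96 hours before readout; 0% = vehicle DMSO and 100% = high DMSO killing control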
# [6] = growth inhibition, single agents and combos, CRL2098, cell-based, BGB or cisplatin IC20 combos, synergistic combos for chromothripsis tumors (AID 1671454); conditions: CRL2098 osteosarcoma cells, drug combinations, stronger effect = higher value;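 further: cells exposed for 96 h before readout; 0% = vehicle DMSO and 100% = killing by high DMSO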
# [7] = growth inhibition, single agents and combos, HD-MB03, cell-based, BGB or cisplatin IC20 combos, synergistic combos for chromothripsis tumors (AID 1671455; in the data active means inhibition above about 83%;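 further: 0% = vehicle DMSO and 100% = high DMSO as cytotoxic control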); conditions: HD-MB03 medulloblastoma cells, stronger effect = higher value
# [8] = growth inhibition, single agents and combos, UWB1.289, cell-based, BGB or cisplatin combos, synergistic combos for chromothripsis tumors (AID 1671456); conditions: UWB1.289 ovarian carcinoma cells, stronger effect = higher value;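 further: cells exposed to compound for four days; 0% = vehicle DMSO and 100% = killing by high DMSO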
# [9] = growth inhibition, single agents and combos, LFS_MB_2R, cell-based, cisplatin combos, synergistic combos for chromothripsis tumors (AID 1671457); conditions: LFS_MB_2R medulloblastoma cells, stronger effect = higher value;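 further: cells exposed to compound for four days before readout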
# [10] = growth inhibition, MDA-MB-436, cell-based, BGB or cisplatin combos, synergistic combos for chromothripsis tumors (AID 1671458; call rule not given here;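 further: cells exposed for 96 hours; 0% = vehicle DMSO and 100% = killing by high DMSO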); conditions: MDA-MB-436 breast carcinoma growth inhibition, drug combinations, stronger effect = higher value
# [11] = UWB1.289_BRCA1 ovarian cancer growth, cell-based, BGB or cisplatin combinations (AID 1671459); conditions: UWB1.289 BRCA1 ovarian carcinoma, drug combinations, stronger effect = higher value
# [12] = drug combination toxicity in non-malignant astrocytes – cell-based, BGB or cisplatin IC20 combos, cytotoxicity control for chromothriptic childhood tumor combination screen (AID 1671460); conditions: Human astrocytes, viability inhibition, drug combinations, at 0.5 µM, stronger effect = higher value;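 further: cells exposed to compounds for 96 hours before viability readout; 0% = vehicle and 100% = killing control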
# [13] = BT084 cell growth, single and combined drugs, ICGC_MB145, cisplatin and BGB IC40 combos (AID 1671461); conditions: BT084 medulloblastoma cells, drug combinations, stronger effect = higher value;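 further: cells exposed to drugs for 96 hours; 0% = vehicle DMSO and 100% = high DMSO full killing control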
# [14] = RCMB18 cell growth, single agent and combined, cisplatin and BGB IC40 combos (AID 1671462); conditions: RCMB18 medulloblastoma cells, stronger effect = higher value;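 further: cells exposed to compound for four days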
# [15] = CRL1545 cell growth, single agent and combined, cisplatin and BGB IC20 combos (AID 1671464); conditions: CRL1545 osteosarcoma cells, stronger effect = higher value;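 further: cells exposed to compound for 96 hours before readout; 0% = vehicle DMSO and 100% = high DMSO killing control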
# [16] = measured here: combination with BGB IC40, at 0.05 µM
# [17] = measured here: with BGB IC20 combination, at 0.5 µM
# [18] = measured here: with cisplatin IC20 combination, at 0.5 µM
# [19] = measured here: combination with cisplatin, at 0.5 µM
# [20] = measured here: combination with cisplatin, at 5 µM
compound,measurement,setting,value
COc1cccc2c1C(=O)c1c(O)c3c(c(O)c1C2=O)CC(O)(C(C)=O)CC3OC1CC(N)C(O)C(C)O1 (stereo not drawn),inhibition,"[1]; at 0.5 µM, stronger effect = higher value",-31.5% (inactive)
same,inhibition,"[1]; measured here: combination with BGB IC20, at 0.005 µM",15.7%
same,inhibition,"[1]; measured here: combination with BGB IC40, at 0.005 µM",-20.1%
same,inhibition,[1]; [16],0.2%
same,inhibition,"[1]; measured here: combination with cisplatin, at 0.5 µM, stronger effect = higher value",-39.6%
same,inhibition,"[1]; measured here: combination with cisplatin, at 5 µM, stronger effect = higher value",121%
same,inhibition,"[2]; BGB combo, at 5 µM",99.8%
same,inhibition,[2]; at 0.5 µM,99.4% (active)
same,inhibition,"[2]; cisplatin combo, at 5 µM",99.9%
same,inhibition,[2]; [17],98.9%
same,inhibition,[2]; [18],99.7%
same,inhibition,"[2]; single agent, at 5 µM",99.9%
same,inhibition,"[3]; BGB IC20 combo, at 0.005 µM",97.7%
same,inhibition,"[3]; BGB IC40 combo, at 0.005 µM",98%
same,inhibition,"[3]; BGB IC40 combo, at 0.05 µM",102%
same,inhibition,[3]; at 0.5 µM,-13% (inactive)
same,inhibition,"[3]; cisplatin combo, at 0.05 µM",102%
same,inhibition,"[3]; cisplatin combo, at 0.5 µM",-18.7%
same,inhibition,"[3]; cisplatin combo, at 5 µM",7.68%
same,inhibition,"[3]; measured here: 5 uM single agent, at 5 µM",8.05%
same,inhibition,[4]; at 0.5 µM,101% (active)
same,inhibition,[4]; [16],85%
same,inhibition,[4]; [19],101%
same,inhibition,[4]; [20],104%
same,inhibition,[5]; at 0.5 µM,99.2% (active)
same,inhibition,"[5]; measured here: with BGB IC20, at 0.5 µM",98.8%
same,inhibition,"[5]; measured here: with BGB IC20, at 5 µM",99.9%
same,inhibition,"[5]; measured here: with cisplatin IC20, at 0.5 µM",99.3%
same,inhibition,"[5]; measured here: with cisplatin IC20, at 5 µM",100%
same,inhibition,"[5]; single agent, at 5 µM",99.9%
same,inhibition,[6]; at 0.5 µM,99.4% (active)
same,inhibition,"[6]; measured here: combination with BGB at IC20, at 0.5 µM",98.9%
same,inhibition,"[6]; measured here: combination with cisplatin at IC20, at 0.5 µM",99.6%
same,inhibition,[7]; at 0.5 µM,97.2% (active)
same,inhibition,"[7]; measured here: combo with BGB at IC20, at 0.5 µM",95.8%
same,inhibition,"[7]; measured here: combo with cisplatin at IC20, at 0.5 µM",97.5%
same,inhibition,[8]; at 0.5 µM,72.4% (inactive)
same,inhibition,"[8]; measured here: inhibition with BGB combination, at 0.05 µM",38.4%
same,inhibition,"[8]; measured here: inhibition with cisplatin combination, at 0.05 µM",35.7%
same,inhibition,[9]; at 0.5 µM,86.9% (active)
same,inhibition,[9]; [19],95.6%
same,inhibition,[9]; [20],112%
same,inhibition,[10]; at 0.5 µM,87.4% (active)
same,inhibition,"[10]; measured here: BGB combination, at 0.5 µM",85.1%
same,inhibition,"[10]; measured here: BGB combination, at 5 µM",89.2%
same,inhibition,"[10]; measured here: cisplatin combination, at 0.5 µM",91.5%
same,inhibition,"[10]; measured here: cisplatin combination, at 5 µM",95.1%
same,inhibition,"[11]; BGB combination, concentration series, at 5 µM",104%
same,inhibition,[11]; at 0.5 µM,80.6% (active)
same,inhibition,"[11]; cisplatin combination, concentration series, at 5 µM",98.3%
same,inhibition,[12],93.3% (active)
same,inhibition,[12]; measured here: combo with BGB IC20,88.3%
same,inhibition,[12]; measured here: combo with cisplatin IC20,93.9%
same,inhibition,[13]; at 0.5 µM,40.4% (inactive)
same,inhibition,"[13]; cisplatin combination, at 0.5 µM",18.1%
same,inhibition,"[13]; cisplatin combination, at 5 µM",88%
same,inhibition,"[13]; measured here: BGB IC40 combination 0.05 uM, at 0.05 µM",-6.7%
same,inhibition,"[13]; single agent, at 5 µM",88.2%
same,inhibition,[14]; at 0.5 µM,79% (inactive)
same,inhibition,"[14]; cisplatin combo, at 5 µM",90.7%
same,inhibition,"[14]; measured here: BGB IC40 combination, at 0.05 µM",13.9%
same,inhibition,[14]; [19],77.7%
same,inhibition,"[14]; single agent, at 5 µM",94.7%
same,inhibition,[15]; at 0.5 µM,99.5% (active)
same,inhibition,[15]; [17],99.1%
same,inhibition,[15]; [18],99.7%
same,inhibition,"[15]; single agent, at 0.05 µM",98.4%
same,inhibition,"[15]; single agent, at 5 µM",100%

# From PubChem BioAssay
